Assay results from ChEMBL document CHEMBL3988442, “University of Dundee, Small-Polar-MMV Screening Library” (2021).
For some of these results: Entries with a potency or affinity are not part of this list.

How the values were obtained:
Parameters in all cases: scale not given: direction of the effect not stated beside the values
[1] = molecular target: Protein translocase subunit SecA (Escherichia coli (strain K12)) (UniProt P10408); test: Assay to Identify E. coli SecA ATPase Inhibitors; assay type: functional; details: 30 µM
[2] = molecular target: T1, Ubiquitin-activating enzyme e1, putative (Leishmania donovani (strain BPK282A1)) (UniProt E9BSI1); test: Leishmania donovani Ubiquitin Activating Enzyme (LdE1); assay type: functional; details: 30 µM
T1 sequence (whole entry): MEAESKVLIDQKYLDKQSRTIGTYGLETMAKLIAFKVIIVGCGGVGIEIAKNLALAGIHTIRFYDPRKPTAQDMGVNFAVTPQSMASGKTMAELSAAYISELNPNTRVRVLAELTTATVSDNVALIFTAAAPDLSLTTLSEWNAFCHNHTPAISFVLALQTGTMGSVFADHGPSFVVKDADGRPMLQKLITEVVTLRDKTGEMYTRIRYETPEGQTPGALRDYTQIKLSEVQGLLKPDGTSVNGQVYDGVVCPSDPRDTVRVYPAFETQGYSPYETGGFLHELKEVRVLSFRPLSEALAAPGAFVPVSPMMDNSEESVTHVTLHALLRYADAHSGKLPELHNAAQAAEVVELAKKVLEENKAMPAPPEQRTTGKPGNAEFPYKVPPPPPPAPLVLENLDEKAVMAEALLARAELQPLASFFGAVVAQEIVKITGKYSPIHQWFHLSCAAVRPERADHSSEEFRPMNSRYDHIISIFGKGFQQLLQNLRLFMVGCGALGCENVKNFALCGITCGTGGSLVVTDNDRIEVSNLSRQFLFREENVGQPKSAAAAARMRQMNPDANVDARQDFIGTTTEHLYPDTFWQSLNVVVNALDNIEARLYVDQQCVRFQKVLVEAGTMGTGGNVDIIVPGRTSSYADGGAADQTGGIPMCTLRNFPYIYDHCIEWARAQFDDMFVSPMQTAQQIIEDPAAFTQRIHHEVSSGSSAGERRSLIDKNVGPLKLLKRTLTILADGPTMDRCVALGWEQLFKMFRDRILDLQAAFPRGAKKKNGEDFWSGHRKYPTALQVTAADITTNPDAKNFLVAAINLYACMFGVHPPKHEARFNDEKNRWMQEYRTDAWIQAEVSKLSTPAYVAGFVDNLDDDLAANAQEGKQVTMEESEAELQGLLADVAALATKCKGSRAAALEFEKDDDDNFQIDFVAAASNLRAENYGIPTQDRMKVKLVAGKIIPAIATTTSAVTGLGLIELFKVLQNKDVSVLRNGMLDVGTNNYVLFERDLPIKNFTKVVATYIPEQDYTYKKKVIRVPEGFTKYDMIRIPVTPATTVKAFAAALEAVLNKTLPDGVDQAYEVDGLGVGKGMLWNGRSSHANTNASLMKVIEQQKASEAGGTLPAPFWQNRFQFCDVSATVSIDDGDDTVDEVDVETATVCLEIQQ

[3] = molecular target: Sialic acid-binding Ig-like lectin 9 (Homo sapiens) (UniProt Q9Y336); test: Hs-Siglec9 ALPHAscreen SOP 20170721; details: 10 µM
Trypanosoma cruzi = test: Trypanosoma cruzi phosphomannomutase and mannose-1-phosphate guanylyltransferase assay; assay type: functional; details: 10 µM
[4] = molecular target: T2, Arginase-2, mitochondrial (Homo sapiens) (UniProt P78540); test: in vitro enzyme assay to detect the production of urea directly proportional to the activity of Arginase II; assay type: functional; details: 33.3 µM; also: in the data most compounds retested in dose-response had high values
T2 sequence (whole entry): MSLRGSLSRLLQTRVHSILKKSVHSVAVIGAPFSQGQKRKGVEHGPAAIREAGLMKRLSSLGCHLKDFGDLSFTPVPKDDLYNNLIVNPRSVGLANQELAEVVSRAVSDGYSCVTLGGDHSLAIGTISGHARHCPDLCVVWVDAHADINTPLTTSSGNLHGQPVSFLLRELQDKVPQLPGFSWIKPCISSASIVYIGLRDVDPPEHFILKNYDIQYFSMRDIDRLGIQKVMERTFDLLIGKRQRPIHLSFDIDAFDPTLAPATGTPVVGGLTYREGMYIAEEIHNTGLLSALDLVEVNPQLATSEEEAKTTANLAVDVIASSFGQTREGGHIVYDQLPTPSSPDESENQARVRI

[5] = molecular target: T3, Proteasome subunit beta (Trypanosoma cruzi) (UniProt O96673); test: Trypanosoma cruzi proteasome chymotrypsin-like activity (TcProtChymo) assay.; also: in the data most compounds retested in dose-response had high values; assay type: functional; details: 9.37 µM
T3 sequence (whole entry): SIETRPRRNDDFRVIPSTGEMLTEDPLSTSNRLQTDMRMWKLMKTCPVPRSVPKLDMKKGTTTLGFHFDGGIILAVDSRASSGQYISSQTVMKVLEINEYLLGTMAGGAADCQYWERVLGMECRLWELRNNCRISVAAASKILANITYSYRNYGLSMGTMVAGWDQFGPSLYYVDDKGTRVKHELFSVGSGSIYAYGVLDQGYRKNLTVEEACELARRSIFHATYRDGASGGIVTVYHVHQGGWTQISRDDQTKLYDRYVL

Homo sapiens = organism: Homo sapiens; test: To identify inhibition of the IFN signalling (Jak-Stat) pathway via expression of an eGFP reporter gene under the control of an IFN-stimulated response element (ISRE) containing MxA promoter.; assay type: functional; details: 30 µM
[6] = molecular target: T4, Tyrosyl-tRNA synthetase, putative (Trypanosoma cruzi (strain CL Brener)) (UniProt Q4DSP6); test: Trypanosoma cruzi tyrosyl tRNA synthetase (TcYRS) _High Tyrosine SOP; assay type: functional; details: 30 µM; also: in the data most compounds retested in dose-response had high values
T4 sequence (whole entry): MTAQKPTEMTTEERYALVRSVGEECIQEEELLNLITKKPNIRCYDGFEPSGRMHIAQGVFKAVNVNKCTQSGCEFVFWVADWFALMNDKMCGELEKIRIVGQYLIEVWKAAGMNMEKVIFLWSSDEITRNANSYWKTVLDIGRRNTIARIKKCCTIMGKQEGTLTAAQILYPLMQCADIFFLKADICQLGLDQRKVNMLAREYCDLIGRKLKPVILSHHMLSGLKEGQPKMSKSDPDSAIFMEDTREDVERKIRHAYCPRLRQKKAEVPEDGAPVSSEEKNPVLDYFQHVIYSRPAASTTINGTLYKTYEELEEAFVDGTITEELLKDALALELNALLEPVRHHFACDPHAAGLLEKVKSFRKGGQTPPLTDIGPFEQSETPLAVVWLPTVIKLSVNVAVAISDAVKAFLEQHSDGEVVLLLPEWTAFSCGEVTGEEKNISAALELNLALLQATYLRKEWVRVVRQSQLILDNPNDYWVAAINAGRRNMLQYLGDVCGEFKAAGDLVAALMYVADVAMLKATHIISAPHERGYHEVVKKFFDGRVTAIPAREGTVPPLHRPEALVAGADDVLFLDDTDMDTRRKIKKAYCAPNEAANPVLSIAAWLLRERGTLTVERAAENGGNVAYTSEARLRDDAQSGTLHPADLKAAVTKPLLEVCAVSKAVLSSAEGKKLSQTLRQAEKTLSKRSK

[7] = molecular target: T4, Tyrosyl-tRNA synthetase, putative (Trypanosoma cruzi (strain CL Brener)); test: Trypanosoma cruzi tyrosyl tRNA synthetase (TcYRS) SOP; assay type: functional; details: 30 µM
[8] = molecular target: Chromo domain-containing protein 1 (Saccharomyces cerevisiae (strain ATCC 204508 / S288c) (Baker's yeast)) (UniProt P32657); test: ScCHD-1 Enzyme Inhibition Assay; assay type: functional; details: 30 µM; also: in the data most compounds retested in dose-response had high values
Sequence of Chromo domain-containing protein 1 (Saccharomyces cerevisiae (strain ATCC 204508 / S288c) (Baker's yeast)) (P32657 whole entry, the tested form may be a part): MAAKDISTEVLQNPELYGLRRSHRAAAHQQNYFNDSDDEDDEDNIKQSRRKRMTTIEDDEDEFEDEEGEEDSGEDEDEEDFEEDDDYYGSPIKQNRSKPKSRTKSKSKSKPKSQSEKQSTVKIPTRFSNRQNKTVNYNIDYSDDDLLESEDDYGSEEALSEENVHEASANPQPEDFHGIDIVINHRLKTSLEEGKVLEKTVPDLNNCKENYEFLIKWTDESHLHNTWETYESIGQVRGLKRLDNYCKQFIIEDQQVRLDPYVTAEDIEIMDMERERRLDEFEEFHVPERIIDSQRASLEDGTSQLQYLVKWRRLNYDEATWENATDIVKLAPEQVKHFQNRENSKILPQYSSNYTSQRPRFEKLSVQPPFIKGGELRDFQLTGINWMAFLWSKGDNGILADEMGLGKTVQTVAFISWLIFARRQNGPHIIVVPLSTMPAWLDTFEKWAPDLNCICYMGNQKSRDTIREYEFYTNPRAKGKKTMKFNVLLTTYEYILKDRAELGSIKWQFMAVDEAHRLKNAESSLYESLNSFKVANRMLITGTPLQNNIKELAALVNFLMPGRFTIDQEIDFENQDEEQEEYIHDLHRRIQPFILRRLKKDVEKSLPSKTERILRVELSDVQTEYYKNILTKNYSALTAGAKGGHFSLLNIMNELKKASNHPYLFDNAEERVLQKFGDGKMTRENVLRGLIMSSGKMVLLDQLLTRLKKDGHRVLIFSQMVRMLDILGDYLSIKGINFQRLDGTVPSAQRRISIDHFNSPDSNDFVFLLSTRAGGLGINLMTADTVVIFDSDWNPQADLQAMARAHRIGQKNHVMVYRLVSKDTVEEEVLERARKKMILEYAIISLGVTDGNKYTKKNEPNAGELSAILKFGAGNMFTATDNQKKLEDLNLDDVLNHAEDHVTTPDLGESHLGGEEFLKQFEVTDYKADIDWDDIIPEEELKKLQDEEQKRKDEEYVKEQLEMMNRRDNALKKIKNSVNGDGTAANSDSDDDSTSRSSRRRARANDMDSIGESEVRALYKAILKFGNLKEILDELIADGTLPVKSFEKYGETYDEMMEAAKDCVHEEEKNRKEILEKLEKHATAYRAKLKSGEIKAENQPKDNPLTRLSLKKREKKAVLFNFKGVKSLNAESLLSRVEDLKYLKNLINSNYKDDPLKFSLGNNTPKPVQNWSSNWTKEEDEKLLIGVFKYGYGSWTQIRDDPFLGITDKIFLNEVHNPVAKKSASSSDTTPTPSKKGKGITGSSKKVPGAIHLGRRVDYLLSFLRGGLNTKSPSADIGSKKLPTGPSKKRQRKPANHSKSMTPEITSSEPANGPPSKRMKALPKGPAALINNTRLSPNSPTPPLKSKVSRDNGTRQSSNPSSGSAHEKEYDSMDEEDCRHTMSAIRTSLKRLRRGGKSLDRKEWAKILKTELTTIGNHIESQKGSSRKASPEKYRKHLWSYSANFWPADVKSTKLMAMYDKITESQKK

Sequence of Sialic acid-binding Ig-like lectin 9 (Homo sapiens) (Q9Y336 whole entry): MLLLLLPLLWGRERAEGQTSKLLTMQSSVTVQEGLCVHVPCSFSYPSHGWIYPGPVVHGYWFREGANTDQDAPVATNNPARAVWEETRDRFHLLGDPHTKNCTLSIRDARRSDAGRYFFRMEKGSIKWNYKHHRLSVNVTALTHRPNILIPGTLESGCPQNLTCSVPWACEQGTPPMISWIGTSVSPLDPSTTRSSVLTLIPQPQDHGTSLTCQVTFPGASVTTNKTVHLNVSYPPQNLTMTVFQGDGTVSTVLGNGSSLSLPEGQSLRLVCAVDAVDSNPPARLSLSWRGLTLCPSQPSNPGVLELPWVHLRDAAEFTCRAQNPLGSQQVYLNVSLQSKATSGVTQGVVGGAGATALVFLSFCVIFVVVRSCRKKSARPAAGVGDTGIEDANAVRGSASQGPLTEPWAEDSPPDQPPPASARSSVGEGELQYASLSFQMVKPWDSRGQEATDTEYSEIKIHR
Sequence of Protein translocase subunit SecA (Escherichia coli (strain K12)) (P10408 whole entry): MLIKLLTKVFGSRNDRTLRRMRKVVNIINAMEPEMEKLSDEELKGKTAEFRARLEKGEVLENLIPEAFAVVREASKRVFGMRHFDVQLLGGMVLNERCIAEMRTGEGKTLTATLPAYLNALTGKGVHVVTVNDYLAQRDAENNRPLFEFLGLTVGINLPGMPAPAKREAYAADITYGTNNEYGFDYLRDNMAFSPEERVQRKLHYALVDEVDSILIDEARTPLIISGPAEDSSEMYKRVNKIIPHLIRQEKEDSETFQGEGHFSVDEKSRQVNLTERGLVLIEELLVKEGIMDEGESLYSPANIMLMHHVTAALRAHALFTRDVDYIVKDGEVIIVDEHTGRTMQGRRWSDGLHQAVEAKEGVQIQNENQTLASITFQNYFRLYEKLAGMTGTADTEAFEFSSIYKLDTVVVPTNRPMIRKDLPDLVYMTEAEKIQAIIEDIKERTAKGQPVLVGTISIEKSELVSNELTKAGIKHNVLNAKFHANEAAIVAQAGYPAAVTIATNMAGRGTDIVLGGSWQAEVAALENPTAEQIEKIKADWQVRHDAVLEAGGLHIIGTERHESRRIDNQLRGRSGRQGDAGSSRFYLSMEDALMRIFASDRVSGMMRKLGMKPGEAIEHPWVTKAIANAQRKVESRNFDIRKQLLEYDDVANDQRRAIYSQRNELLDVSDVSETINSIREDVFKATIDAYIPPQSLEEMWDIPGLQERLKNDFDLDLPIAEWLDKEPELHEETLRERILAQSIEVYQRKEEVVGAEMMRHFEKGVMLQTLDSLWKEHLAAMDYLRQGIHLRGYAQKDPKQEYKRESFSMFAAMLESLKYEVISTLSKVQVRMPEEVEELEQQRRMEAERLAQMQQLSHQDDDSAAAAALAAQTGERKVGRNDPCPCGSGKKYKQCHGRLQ

SMILES	Percent Effect [1]	Percent Effect [2]	Percent Effect [3]	Percent Effect (Trypanosoma cruzi)	Percent Effect [4]	Percent Effect [5]	Percent Effect (Homo sapiens)	Percent Effect [6]	Percent Effect [7]	Percent Effect [8]
CC(C)Oc1ncccc1CNC(=O)c1ccco1	-4.42%	16%	0.422%	0.402%	5.32%	13.5%	7.02%	5.79%	17.9%	-8.28%
O=C(NCCC1=CCCCC1)C1CCCN(c2ccc3nncn3n2)C1 (stereo not given)	-2.76%	8.11%	3.56%	-0.291%	-9.44%	13.5%	-5.74%	3.72%	12.2%	-1.71%
CCS(=O)(=O)c1ncc(CN(C)Cc2ccccn2)n1CCOC	-6.13%	5.41%	13.7%	5.33%	2.45%	5.65%	3.71%	4.79%	14.6%	-2.76%
OC(CN1CCOCC1)CN1CCc2c(ncn2C2CC2)C1 (stereo not given)	-2.85%	26.7%	-6.52%	-1.21%	-4.88%	14.3%	17.9%	1.58%	7.69%	-10.6%
COc1ccc2c(c1)OCC(CNC(=O)c1ccncc1)C2 (stereo not given)	-6.47%	13.5%	11.5%	7.66%	43.7%	20.4%	32.2%	7.98%	19.5%	71.9%
COc1ccc(CN2C[C@@H]3COC[C@]3(CN(C)C)C2)cc1	-12.1%	-1.3%	-2.55%	1.07%	-1.22%	8.56%	-15%	4.74%	7.69%	-0.368%
CCOCC1CC2(CCN(Cc3ccccn3)CC2)CO1 (stereo not given)	-9.03%	1.3%	1.88%	0.292%	-2.83%	11.7%	-4.94%	2.63%	5.13%	16.1%
COCc1c(C(=O)NC2CCCC2)nnn1-c1ccc(C)cc1	106%	9.33%	-6.27%	-2.37%	0.443%	8.54%	14.6%	-2.12%	7.5%	-17.9%
Fc1ccc(CN2CCC(c3n[nH]c4ncccc34)CC2)cc1F	-7.07%	4%	-2.28%	-6.11%	-0.885%	3.94%	16.9%	-4.23%	-5%	-26.5%
Cc1nc(CN(C)C2CCN(CCCOc3ccccc3)C2)no1 (stereo not given)	0.729%	23.4%	-1.5%	2.42%	-5.94%	20.9%	8.47%	8.82%	21.2%	-11.3%
Cc1cc(OCC(=O)N2CCCC(c3ccn[nH]3)C2)no1 (stereo not given)	-3.04%	5.33%	5.5%	-5.62%	3.55%	6.36%	3.56%	3.68%	7.69%	-8.42%
CCn1ccnc1CN1CCCN(C(=O)c2cc(Cl)c[nH]2)CC1	-1.59%	12.8%	9.67%	7.98%	8.61%	1.79%	10.2%	3.35%	22.9%	-8.12%
CNC(=O)c1ccc(CN(C(=O)c2scnc2C)C2CC2)cc1	-5.91%	-7.69%	-10.3%	-0.845%	-2.87%	3.67%	17.5%	-3.35%	-6.02%	-4.57%
Cc1cncc(C2CCCN(C(=O)c3c[nH]c(=O)[nH]c3=O)C2)n1 (stereo not given)	0.496%	9.33%	-0.809%	-4.14%	0.885%	7.06%	6.63%	4.23%	10%	-18.3%
CC(C)OCCN(C)C(C)c1cccc(S(N)(=O)=O)c1 (stereo not given)	-5.89%	7.79%	-5.22%	-3.36%	2.66%	1.05%	15.1%	-1.96%	-2.35%	-1.17%
CC(C)c1nnc2n1CCN(C(=O)c1ccc3cc[nH]c3c1)C2	-6.11%	10.7%	4.04%	-1.61%	2.66%	1.27%	6.35%	5.79%	12.8%	-9.74%
Cc1nc(C)n(CC2CCCN2Cc2nc3ccccc3n2C)n1 (stereo not given)	-5.84%	10.7%	7.93%	1.81%	3.55%	17.6%	8.44%	1.58%	12.8%	-12.7%
CN(Cc1ccccc1)C(=O)c1nc(S(C)(=O)=O)n2ccccc12	-7.02%	-92.3%	-5.33%	9.67%	-1.23%	1.96%	5.84%	1.44%	13.2%	-7.37%
CC(C)c1cc(N2CCC(N)CC2)n2nccc2n1	-7.82%	5.41%	8.57%	11%	-3.15%	20.6%	11.5%	3.72%	17.1%	-1.59%
COCCN1CCN(Cc2ccc(F)c(C)c2)[C@H]2CS(=O)(=O)C[C@H]21	-6.45%	10.8%	28.9%	12.3%	10.8%	5.48%	-1.07%	7.98%	17.1%	-4.27%
O=C1COC2(CCN(C(=O)c3ccco3)CC2)CN1Cc1ccccn1	-3.84%	16.9%	2.04%	0%	5.48%	8.84%	-15.4%	11.6%	20%	-5.91%
Cc1noc(C(C)C)c1C(=O)NCCCN1CCCC1	-2.44%	26%	0.986%	1.12%	-3.48%	12.1%	8.55%	7.84%	30.6%	-13.2%
